Screening results as filed in PubChem.
KB-V1 cytotox = kills drug-selected multidrug resistant KB-V1 cells; hit rate 3.4% among 400,000; AID 1347076; Potency, µM (titrated, usually from 46.1 µM), hits mostly cytotoxic; KB-V1 MDR cells viability, CellTiter-Glo, 72 h; also: nearly all actives have a fitted effect of over 60% in size
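Drug-selected KB-V1 cells, grown in DMEM lacking phenol red with 10% FBS, receive compound titrations; after three days at 37 degrees C, surviving cell ATP is quantified by CellTiter-Glo luminescence and responses normalized and curve-fitted.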
MCF10A rereplic = induces DNA re-replication in MCF 10a normal breast cells; MCF 10A DNA re-replication, Hoechst nuclear intensity, 48 h; Potency, µM (top dose mostly 46.1 µM), actives largely listed as activators; hit rate 2.9% among 350,000; AID 624296; also: nearly all actives have a fitted effect of over 50% in size
SW480 rereplic = DNA re-replication induction in SW480 cells. SW480 DNA re-replication, Hoechst DNA content imaging, 48 h. AID 624297. Potency, µM (doses to about 46.1 µM), hits mostly activators. hit rate 1.8% among 340,000; also: nearly all actives have a fitted effect of over 55% in size
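250 cells/well; 23 nL cpd via pin tool; 48 hr, 37 C, 5% CO2; Hoechst 40 min; imager read of total nuclear intensity, ex 405/em 500-530 nm.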
KB-3-1 tox = kills parental KB-3-1 adenocarcinoma cells; KB-3-1 viability, CellTiter-Glo ATP luminescence, 72 h; Potency, µM (series often up to 46.1 µM), usual class: cytotoxic; hit rate 1.4% among 400,000; also: nearly all actives have a fitted effect of over 60% in size
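Here the drug-naive KB-3-1 line serves as comparator for MDR sub-line selectivity; cells received compound titrations, 72 h at 37 °C, then CellTiter-Glo readout.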
IL-1B inflam inh = inflammasome signaling inhibition, IL-1 beta readout | hit rate 4.7% among 360,000 | THP-1 LPS/ATP IL-1B secretion, AlphaLISA, 16 h; stronger effect = lower value | activity change, % at 57.5 µM; in the data active = activity change below about -50%; inconclusive = mostly about -30% to -49%
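THP-1 cells pretreated 1 hr with compounds (up to 57.5 uM final), then stimulated with LPS (250 ng/mL final) plus ATP (1.25 mM final); secreted IL-1B measured by AlphaLISA after 16 hr, decreased signal indicating inhibition.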
Of the large screens only hits and unclear results are named; the others gave an inactive call. The list is not random: actives were taken first. Their share in the collection is about 9.9%. Unless noted, calls follow the shape of the dose curve; as a rule, active = well fitted curve in the direction sought with a large enough effect; inconclusive = small, poorly fitted or top-dose-only effect, or another doubt; inactive = no such curve, though single readings can be large; an effect the other way counts as inactive or inconclusive.

CCOC(=O)c1cnc2ccc(OCC)cc2c1N(C)Cc1ccccc1	KB-V1 cytotox inconclusive, MCF10A rereplic inconclusive, IL-1B inflam inh -71.1
N#Cc1c(N)nc(SCc2ccncc2)c(C#N)c1-c1cccs1	MCF10A rereplic inconclusive, SW480 rereplic inconclusive, IL-1B inflam inh -51
CC(=O)c1cc(-c2ccc(F)cc2)n(CCC(=O)Nc2cccc(C)n2)c1C	none
CCC(ONc1ccccc1C(F)(F)F)(C(=O)NN(C)C)c1ccccc1 (stereo unspecified)	none
COc1ccc(/C=N/OCC(=O)N2CC3(C)CC2CC(C)(C)C3)cc1OC (stereo unspecified)	KB-V1 cytotox 16µM
Cc1ccc(NC(=O)Nc2cccc([N+](=O)[O-])c2)cc1F	KB-V1 cytotox 16µM, MCF10A rereplic inconclusive, KB-3-1 tox inconclusive, IL-1B inflam inh -95
O=C(COc1ccccc1Cc1ccccc1)Nc1cccc(S(=O)(=O)N2CCOCC2)c1	KB-V1 cytotox 5.2µM, KB-3-1 tox inconclusive
CN1CCCCCC1C(=O)N1CCC(N2CCC(C(=O)N3CCOCC3)CC2)CC1 (stereo unspecified)	none
O=c1cc(SCc2ccccc2)nc[nH]1	IL-1B inflam inh -80.2
O=C(O)c1cccc(NC(=S)NC(NC(=O)c2cccc([N+](=O)[O-])c2)C(Cl)(Cl)Cl)c1 (stereo unspecified)	none
O=C(CC(SCCO)c1ccc([N+](=O)[O-])cc1)c1ccco1 (stereo unspecified)	KB-3-1 tox 21µM, IL-1B inflam inh inconclusive
COc1ccc(NC(=O)CN(C)C(=O)c2cc(-c3cccs3)nn2-c2ccccc2)cc1	KB-V1 cytotox inconclusive, MCF10A rereplic inconclusive, IL-1B inflam inh inconclusive
O=C(CC1C(=O)NCCN1Cc1cccc(Oc2ccccc2)c1)NCc1cccnc1 (stereo unspecified)	none
O=C(c1ccco1)N(Cc1cc2ccccc2[nH]c1=O)C1CCCCC1	none
O=C(COc1ccc(/C=C\[N+](=O)[O-])cc1)N1CCOCC1	none
C=C(C)COc1ccc(-c2n[nH]c(C)c2-c2ccc(OC)c(OC)c2)c(O)c1	KB-V1 cytotox 5.8µM, MCF10A rereplic inconclusive, KB-3-1 tox 6.51µM
O=C(Nc1ccccc1N1CCCCC1)c1cc(S(=O)(=O)N2CCOCC2)ccc1F	KB-V1 cytotox inconclusive, MCF10A rereplic 12µM, KB-3-1 tox inconclusive
O=C1NC2=C(C(=O)OC2)C(c2ccc(OC(F)(F)F)cc2)N1 (stereo unspecified)	none
COc1ccc(-c2ccc3c(c2)O[C@H](CN(C)C(=O)Nc2ccccc2F)[C@@H](C)CN([C@H](C)CO)S3(=O)=O)cc1	KB-V1 cytotox 12µM, KB-3-1 tox inconclusive (no result: MCF10A rereplic, SW480 rereplic)
CCOc1ccc(/C=C2/Sc3ccc(C(=O)N4CCOCC4)cc3N(C)C2=O)cc1OC	KB-V1 cytotox inconclusive, MCF10A rereplic inconclusive, SW480 rereplic inconclusive, IL-1B inflam inh -62
COc1ccc(CN(CCC(c2ccccc2)c2ccco2)C(=O)c2ccco2)cc1 (stereo unspecified)	MCF10A rereplic inconclusive
C=CCC1NS(=O)(=O)O[C@H](CCCC)[C@@H]1O (stereo partly specified)	KB-V1 cytotox inconclusive
CC(=O)CCC(=O)N1CCC(n2nccc2NC(=O)c2ccccc2C)CC1	KB-3-1 tox inconclusive
COc1cc(/C=N/NC(=S)NCc2ccccc2)ccc1OCC#N	KB-V1 cytotox inconclusive
COc1ccc(C)cc1Nc1c2c(nc3ccccc13)CCC2	KB-V1 cytotox 2.9µM, MCF10A rereplic 1.6µM, SW480 rereplic 2.9µM, KB-3-1 tox 0.65µM, IL-1B inflam inh -82
Cc1cccc(C)c1OCC(O)CN (stereo unspecified)	IL-1B inflam inh -59
C=CC(C)N1C(=O)S/C(=C\c2ccc(N3CCOCC3)cc2C)C1=O (stereo unspecified)	KB-V1 cytotox inconclusive, MCF10A rereplic inconclusive, SW480 rereplic inconclusive, KB-3-1 tox inconclusive, IL-1B inflam inh -77
CCc1noc(C)c1C(=O)Nc1ccc(C)c(S(=O)(=O)N2CCCCCC2)c1	KB-V1 cytotox 7.3µM
COc1ccc(C2CC(c3ccccc3)n3nc(NC(=O)c4cccs4)nc3N2)cc1 (stereo unspecified)	KB-V1 cytotox inconclusive, KB-3-1 tox inconclusive, IL-1B inflam inh -72.2
COc1ccc(CCNC(=O)C2CCN(Cc3nc(-c4cccc(Cl)c4)oc3C)CC2)cc1OC	KB-V1 cytotox 3.26µM, KB-3-1 tox inconclusive
CCN(CC)CCNc1nc2cc(OC)c(OC)cc2c2nc(-c3ccccc3)nn12	KB-V1 cytotox 9.2µM, KB-3-1 tox 16.4µM (no result: IL-1B inflam inh)
